Assay outcomes as filed in PubChem BioAssay.
In the library only some 3.1% were active in any assay of this set; here they are far more common.
Tau ThT inhib = inhibitors of human tau fibril formation, thioflavin T binding. recombinant tau K18 P301L, heparin-induced fibrillization, ThT fluorescence. Potency, µM (series often up to 57.4 µM), actives largely listed as inhibitors. 270,000 tested, 2.1% active. AID 1460; further: nearly all actives have a fitted effect of over 55% in size
Target sequence (P10636 561-689 P618L limits assumed): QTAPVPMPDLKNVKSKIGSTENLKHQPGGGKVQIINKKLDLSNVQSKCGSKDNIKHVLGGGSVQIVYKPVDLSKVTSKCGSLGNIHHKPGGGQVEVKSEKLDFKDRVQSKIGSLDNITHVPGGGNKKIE
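Aggregation was driven by heparin (20 uM final) acting on recombinant tau […] bearing P301L in 100 mM sodium acetate pH 7; fibrils were detected with Thioflavin T.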
Tau fibril FP = tau fibrillization inhibition (FP); P10636; K18 P301L tau heparin fibrillization, Alexa594 FP, 6 h; Potency, µM (highest dose often 57.7 µM), actives largely listed as inhibitors; 280,000 tested, 0.39% active; further: nearly all actives have a fitted effect of over 55% in size
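Compound effects on tau fibrillization are measured by Alexa 594 fluorescence polarization (ex 555, em 632 nm). K18 P301L tau is used at 15 uM with 0.24 uM labeled tracer, and 20 uM heparin induces aggregation over 6 hr at 37 C.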
TexasRed fluor = counter-screen for TRb-SRC2 inhibitors: fluorescence interference. Potency, µM (series often up to 106 µM). 280,000 tested, 0.29% active. TRb/SRC2 Texas Red total fluorescence interference; active means well fitted curve in either direction with a large enough effect; inconclusive means small, poorly fitted or top-dose-only effect
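Human TRβ ligand-binding domain (0.6 uM) and Texas Red SRC2 peptide (20 nM) in Tris buffer with 1 uM T3 and 5% DMSO were incubated with pinned compound for 5 hr at ambient temperature. Total fluorescence was computed as S + 2P (555/632 nm).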
TRb SRC2 PPI = inhibitors of human thyroid hormone receptor beta-SRC2 interaction | P10828 | TRbeta-SRC2 peptide binding, fluorescence polarization; receptor liganded with 1 µM T3 | Potency, µM (titrated, usually from 106 µM), hits mostly inhibitors | 280,000 tested, 0.065% active; further: nearly all actives have a fitted effect of over 50% in size
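Read-out is fluorescence polarization (555 nm excitation, 632 nm emission) of a Texas Red SRC2 coactivator peptide; loss of signal reflects blocked binding to human TRb ligand-binding domain in the presence of 1 uM T3.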
Tau fluor cs = counter-screen for tau fibril formation inhibitors. tau K18 P301L Alexa594 fluorescence, heparin fibrillization. Potency, µM (highest dose often 57.7 µM). 280,000 tested, 0.93% active. AID 1463; further: nearly all actives have a fitted effect of over 55% in size
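Human tau K18 P301L (15 uM unlabeled, 0.24 uM Alexa 594-labeled) in 100 mM sodium acetate pH 7 with 20 uM heparin, 6 hr at 37 C. ThT 30 uM added, 1 hr ambient; Alexa 594 FP and total fluorescence read at 555/632 nm.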
Hits are given with their value; i = inactive; ? = inconclusive; nt = no result given; ! = not confirmed by another sample; [ ] = another dose, or the depositor's remark. Unless noted, the call rests on the fitted dose curve; in most records, active means well fitted curve in the direction sought with a large enough effect; inconclusive means small, poorly fitted or top-dose-only effect, or another doubt; inactive means no such curve, though single readings can be large; an effect the other way counts as inactive or inconclusive.

SMILES | Tau ThT inhib | Tau fibril FP | TexasRed fluor | TRb SRC2 PPI | Tau fluor cs
CC/C=C\C/C=C\C/C=C\C/C=C\C/C=C\C/C=C\CCC(=O)O | 15.8µM! | ? | i | i | i
CCOc1ccc(CCNC(=O)C2CCN(c3ncnc4c3nc3n4CCCCC3)CC2)cc1 | i | i | 22µM[quencher] | i | i
O=C1/C(=C/C=C/c2ccco2)SC(=S)N1NS(=O)(=O)c1ccccc1 | nt | 16µM | i | i | ?
CCN(CCO)c1ccc(N=Nc2cc(C)[nH]n2)cc1 | 10µM | i | i | i | i
Cc1ccc(S(=O)(=O)c2c(N)n(/N=C/c3ccco3)c3nc4ccccc4nc23)cc1C | 16µM | ? | i | i | ?
CCOC(=O)C1CCCN(c2ccc(NC(=O)c3snc4c(=O)[nH]cnc34)cc2)C1 (stereo not given) | 2.82µM | i | i | i | i
CCCCCCCCCCCC(=O)OC | nt | nt | i | i | nt
CCOc1ccc(-c2cc(CCCC(=O)NCCc3cc(OC)c(OC)c(OC)c3)no2)cc1 | ? | i | i | i | i
CCOC(=O)c1[nH]c2ccccc2c1NC(=O)c1ccccc1OCC | ? | i | i | i | 14µM[quencher]
CCCC(=O)c1cc(O)c(O)cc1O | nt | nt | i | i | nt
CCOc1ccc(NC(=O)c2sc3ccccc3c2Cl)cc1 | ? | i | i | i | i
CCOc1ccc(C(=O)/C=C/c2cn(CN3CCN(C)CC3)c3ccccc23)cc1 | ? | i | i | i | 13µM[quencher]
Cn1c(=O)[nH]c2nnc(-c3ccc(Cl)c(Cl)c3)nc2c1=O | 16µM | i | i | i | i
CCNC(=S)Nc1ccc(C)c(S(=O)(=O)Nc2ccccc2OC)c1 | i | i | i | i | i
CSC(SC)=C(C#N)C(=O)c1ccccc1 | 20µM | 14µM | i | i | i
CC1=C/C(=N\OS(=O)(=O)c2ccccc2)C(C(C)C)=CC1=O | 10µM | ? | i | i | i
CCCNC(=O)c1c[nH]c2ccc(S(=O)(=O)N(C)c3ccc(OCC)cc3)cc2c1=O | i | 14.1µM | i | i | ?
Cc1cccc(N2CCN(C(=O)Cn3sc4nc(C)cc(C)c4c3=O)CC2C)c1 (stereo not given) | 13µM | ? | i | i | i
Cc1cc(N/N=C/c2ccc(F)cc2)nc(NCc2ccccc2)n1 | i | i | i | i | ?
Cc1nc(CSc2nsc(/C=C/N(C)C)c2C#N)cs1 | 25µM | i | i | i | ?
O=C(Nc1ccccc1C(F)(F)F)c1ncoc1-c1ccco1 | i | i | i | i | i
CCOC(=O)c1cccc(NC(=O)CN2C(=O)c3ccccc3Sc3ncccc32)c1 | i | i | i | i | i
CCC(Sc1nc(-c2ccccc2F)nc2c1Cc1c(CO)cnc(C)c1O2)C(=O)Nc1cc(C)ccc1C (stereo not given) | i | i | i | i | i
Cc1nc(CSc2nnc(N)s2)cs1 | i | i | i | i | i
C=CCOc1ccccc1CNc1ccc2c(c1)OCCO2 | 18µM | i | i | i | ?
SMILES | Tau ThT inhib | Tau fibril FP | TexasRed fluor | TRb SRC2 PPI | Tau fluor cs
CCN(c1ccccc1)S(=O)(=O)c1ccc2[nH]cc(C(=O)NC3CCCCC3)c(=O)c2c1 | ? | 3.5µM | i | i | ?
CC(=O)Nc1ccc(C2=NNC(=Nc3ccc(S(=O)(=O)N4CCOCC4)cc3)SC2)cc1 | 4.5µM | ? | i | i | 16µM[quencher]
Cc1cc(F)ccc1S(=O)(=O)Nc1ccccc1C(=O)Nc1ccccc1-c1nc2ccccc2[nH]1 | i | 13µM | i | i | ?
Cc1[nH][nH]c(=O)c1C(c1c(C)[nH][nH]c1=O)c1cn(C)c2ccccc12 | i | i | i | i | i
CCOc1ccc(C2CC(=O)NC(NC(=O)c3ccc(C)cc3)=N2)cc1 (stereo not given) | i | i | i | i | i
CC(C)[C@H](NC(=O)[C@H](CCCCN)NC(=O)[C@@H](NC(=O)[C@@H]1CCCN1C(=O)[C@H](CCCN=C(N)N)NC(=O)[C@H](CCCN=C(N)N)NC(=O)[C@H](CCCCN)NC(=O)[C@H](CCCCN)NC(=O)CNC(=O)[C@@H](NC(=O)[C@@H]1CCCN1C(=O)[C@@H](N)CCCCN)C(C)C)C(C)C)C(=O)N[C@@H](Cc1ccc(O)cc1)C(=O)N1CCC[C@H]1C(=O)O | nt | nt | i | i | nt
CC(=O)Nc1ccc(NC(=O)CCCc2c[nH]c3ccccc23)cc1 | ? | i | i | i | i
COc1ccccc1C1C2=C(N=c3s/c(=C/c4cccc(OCC(=O)O)c4)c(=O)n31)c1ccccc1CC2 (stereo not given) | 16µM | ? | i | i | ?
COc1ccc(C2CC(c3ccccc3)Oc3cc(OC)ccc32)cc1 (stereo not given) | nt | nt | i | i | nt
